Values without a mark were called inactive. For some of these results: Entries with a potency or affinity are not part of this list. Activity calls are given as the source filed them. Unless noted, no rule for the calls is given here.

Assay [1] in a line: antimalarial activity against Dd2 strain (AID 2302;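 active = growth inhibition above 50% at the single 2 µM test dose, taken to imply half-maximal potency below 2 µM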;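 also: 0% = DMSO untreated growth and 100% = chloroquine plus artemisinin killed control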). Particulars: P. falciparum Dd2 in RBCs, LDH growth readout, 72 h; at 2 µM; stronger effect = higher value.
Assay [2] in a line: HepG2 cytotoxicity, primary screen, cytotoxicity control for P. falciparum antimalarial project, cell-based, ATP luminescence (AID 2303;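 active = inhibition above 50%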;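 also: 0% = DMSO wells and 100% = digitonin-killed cells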). Particulars: HepG2 viability, 24-48 h, at 10 µM, stronger effect = higher value.
Assay [3] has as its target L-lactate dehydrogenase (Plasmodium falciparum (isolate CDC / Honduras)) (UniProt Q27743). The assay is described as follows: PfLDH activity inhibition – cell lysate, 3D7 strain, counter-screen for P. falciparum growth inhibition project (AID 2304).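 Also: 0% = vehicle and 100% = reference inhibitor.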 Particulars: P. falciparum 3D7 crude extract, LDH APAD/NBT absorbance; at 2 µM; stronger effect = higher value.
Assay [4] in a line: inhibition of 3D7 malaria parasite growth – strain 3D7 (AID 2306).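 Also: 0% = DMSO wells and 100% = chloroquine plus artemisinin control wells.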 The note with it: P. falciparum 3D7 erythrocytic growth, LDH absorbance, 72 h; at 2 µM; stronger effect = higher value.
Assay [5] addresses Calcium-dependent protein kinase 1 (Plasmodium falciparum (isolate 3D7)) (UniProt P62344). The assay is described as follows: PfCDPK1 kinase inhibitors, biochemical, TCAMS library (AID 1159585; cut-off not given, nearly all actives have IC50 up to about 0.98 µM;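 also: inhibitors leave more ATP so luminescence rises with inhibition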). Particulars: recombinant PfCDPK1, Kinase-Glo ATP depletion luminescence.
The target of assay [6] is Plasmodium falciparum protein kinase 6 (PK6, PF3D7_1337100) (UniProt Q8IDW1). Description: PfPK6 kinase inhibitors, biochemical, TCAMS library (AID 1159586). The note with it: recombinant PfPK6, Kinase-Glo ATP depletion luminescence.
Chain of Plasmodium falciparum protein kinase 6 (PK6, PF3D7_1337100) (Q8IDW1 1-305): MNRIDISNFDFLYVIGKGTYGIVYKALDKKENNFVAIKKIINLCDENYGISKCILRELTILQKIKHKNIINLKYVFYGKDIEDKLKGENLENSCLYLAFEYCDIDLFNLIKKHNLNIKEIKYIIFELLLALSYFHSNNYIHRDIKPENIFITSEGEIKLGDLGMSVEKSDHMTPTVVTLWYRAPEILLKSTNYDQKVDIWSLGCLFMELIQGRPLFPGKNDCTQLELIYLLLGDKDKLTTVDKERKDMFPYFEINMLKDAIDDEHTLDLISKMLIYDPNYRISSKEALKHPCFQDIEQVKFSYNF
Assay [7] addresses Protein kinase 7 (PK7), Plasmodium falciparum 3D7 (PF3D7_0213400) (UniProt Q7YTF7). The assay is described as follows: inhibition of Plasmodium PK7 catalytic activity – biochemical, TCAMS antimalarial set, Kinase-Glo luminescence (AID 1159587). The note with it: recombinant PfPK7, Kinase-Glo ATP depletion luminescence.
In assay [8] the target is Calcium-dependent protein kinase 4 (Plasmodium falciparum (isolate 3D7)) (UniProt Q8IBS5). The assay is described as follows: PfCDPK4 kinase inhibitors, biochemical, TCAMS library (AID 1159588; cut-off not given, nearly all actives have IC50 up to about 0.91 µM). The note with it: recombinant PfCDPK4, Kinase-Glo ATP depletion luminescence.
Chain of Calcium-dependent protein kinase 4 (Plasmodium falciparum (isolate 3D7)) (Q8IBS5 whole entry, looked up): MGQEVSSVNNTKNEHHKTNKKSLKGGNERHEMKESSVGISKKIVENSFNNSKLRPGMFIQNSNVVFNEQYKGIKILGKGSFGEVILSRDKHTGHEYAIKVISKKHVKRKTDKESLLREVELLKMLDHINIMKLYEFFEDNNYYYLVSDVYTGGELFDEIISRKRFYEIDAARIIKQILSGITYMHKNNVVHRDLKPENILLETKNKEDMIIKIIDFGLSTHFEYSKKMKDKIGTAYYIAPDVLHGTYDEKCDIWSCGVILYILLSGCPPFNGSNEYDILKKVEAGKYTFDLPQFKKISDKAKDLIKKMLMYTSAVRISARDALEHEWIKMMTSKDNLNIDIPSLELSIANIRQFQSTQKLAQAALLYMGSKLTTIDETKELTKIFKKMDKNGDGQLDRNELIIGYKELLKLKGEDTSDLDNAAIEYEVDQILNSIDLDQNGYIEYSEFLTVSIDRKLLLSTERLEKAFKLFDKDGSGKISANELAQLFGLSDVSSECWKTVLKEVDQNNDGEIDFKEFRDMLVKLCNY

Chain of L-lactate dehydrogenase (Plasmodium falciparum (isolate CDC / Honduras)) (Q27743 whole entry, looked up): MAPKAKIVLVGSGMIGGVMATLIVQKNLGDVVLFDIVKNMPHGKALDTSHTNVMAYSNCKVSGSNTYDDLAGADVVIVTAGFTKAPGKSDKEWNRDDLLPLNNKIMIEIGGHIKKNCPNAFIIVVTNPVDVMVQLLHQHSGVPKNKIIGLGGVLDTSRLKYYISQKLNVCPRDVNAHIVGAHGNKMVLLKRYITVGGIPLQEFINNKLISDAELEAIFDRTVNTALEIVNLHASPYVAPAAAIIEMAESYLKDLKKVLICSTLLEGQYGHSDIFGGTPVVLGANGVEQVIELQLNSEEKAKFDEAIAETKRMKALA
Chain of Calcium-dependent protein kinase 1 (Plasmodium falciparum (isolate 3D7)) (P62344 whole entry, looked up): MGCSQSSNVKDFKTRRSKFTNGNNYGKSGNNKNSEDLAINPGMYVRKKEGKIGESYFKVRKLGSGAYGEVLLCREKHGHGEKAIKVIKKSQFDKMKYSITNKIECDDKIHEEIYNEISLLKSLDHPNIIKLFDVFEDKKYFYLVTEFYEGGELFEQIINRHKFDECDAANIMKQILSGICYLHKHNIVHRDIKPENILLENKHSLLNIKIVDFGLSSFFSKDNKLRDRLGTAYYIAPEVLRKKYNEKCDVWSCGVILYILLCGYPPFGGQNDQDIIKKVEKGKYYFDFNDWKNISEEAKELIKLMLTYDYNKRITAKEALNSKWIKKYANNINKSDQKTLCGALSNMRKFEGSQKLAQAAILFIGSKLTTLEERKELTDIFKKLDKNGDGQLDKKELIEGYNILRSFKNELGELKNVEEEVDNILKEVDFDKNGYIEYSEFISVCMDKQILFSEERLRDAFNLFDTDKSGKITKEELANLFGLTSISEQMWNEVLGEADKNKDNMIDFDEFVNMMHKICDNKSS
Chain of Protein kinase 7 (PK7), Plasmodium falciparum 3D7 (PF3D7_0213400) (Q7YTF7 1-343): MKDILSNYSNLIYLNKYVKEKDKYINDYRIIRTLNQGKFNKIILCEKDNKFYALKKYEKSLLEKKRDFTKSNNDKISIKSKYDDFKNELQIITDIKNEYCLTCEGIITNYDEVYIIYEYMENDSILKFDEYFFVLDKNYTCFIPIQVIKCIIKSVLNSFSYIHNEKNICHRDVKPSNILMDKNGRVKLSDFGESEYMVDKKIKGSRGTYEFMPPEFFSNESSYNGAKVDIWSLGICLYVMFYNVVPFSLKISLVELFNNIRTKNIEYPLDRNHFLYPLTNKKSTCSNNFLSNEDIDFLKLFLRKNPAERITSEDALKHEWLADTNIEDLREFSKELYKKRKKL

Take `O=C(Nc1ccc(Br)c(Cl)c1)c1cc([N+](=O)[O-])cc2cn[nH]c12`: the growth inhibition in assay [1] is 63% (active); in assay [4] it was 99% (active). In addition, the inhibition in assay [2] was 49%; in assay [3] it was -1%. Besides, the result in assay [5], in assay [6], in assay [7] and in assay [8] was inactive.

Consider `Cn1cccc1CCNCc1ccc(-c2cccc(-c3nc4ccc(F)cc4[nH]3)c2)cc1`, for which the growth inhibition in assay [1] is 43%; in assay [4] it was 93% (active). Besides, the inhibition in assay [2] is -2%; in assay [3], 1%. The result in assay [5], in assay [6], in assay [7] and in assay [8] was inactive.

Turning to `CCN1CCN(c2cc(C)c3cc(NC(=O)C=Cc4cccc(OC)c4OC)ccc3n2)CC1`, the growth inhibition in assay [1] was 38%; in assay [4], 99% (active). Moreover, the inhibition in assay [2] was 18%; in assay [3] it was -3%. In addition, the result in assay [5], in assay [6], in assay [7] and in assay [8] was inactive.

For the compound `Cc1cc(Br)c(OCCCON2C(N)=NC(N)=NC2(C)C)c(Br)c1`, the growth inhibition in assay [1] is 97% (active); in assay [4], 95% (active). The inhibition in assay [2] was 62% (active); in assay [3] it was -3%. Besides, the outcome in assay [5], in assay [6], in assay [7] and in assay [8] was inactive.

As for `Cc1cc(NCCC(=O)Nc2ccccc2)nc(NCCc2ccc(F)cc2)n1`, the growth inhibition in assay [1] was 43%; in assay [4] it was 101% (active). Moreover, the inhibition in assay [2] is 26%; in assay [3], 2%. Further, the result in assay [5], in assay [6], in assay [7] and in assay [8] was inactive.

Regarding `CCCCCCCNc1cc(C)nc2ccc(OC)cc12`, the growth inhibition was 100% (active) in assay [1] and 101% (active) in assay [4]. Besides, the results for the inhibition in assay [2] and in assay [3] were 30% and -2%, respectively. Besides, the outcome in assay [5], in assay [6], in assay [7] and in assay [8] was inactive.

As to `COc1ccc(O)cc1/C=N/Nc1ccnc2cc(Cl)ccc12`, the growth inhibition in assay [1] was 92% (active); in assay [4] it was 103% (active). The inhibition is -5% in assay [2] and 3% in assay [3]. For the same compound, the outcome in assay [5], in assay [6], in assay [7] and in assay [8] was inactive.

As for `CC(C)(C)c1ccc(CN2CCC(NC(=O)c3ccc(-c4ccccc4F)s3)CC2)cc1`, the growth inhibition in assay [1] is 37%; in assay [4], 85% (active). In addition, the inhibition in assay [2] is 36%; in assay [3], 0%. Besides, the outcome in assay [5], in assay [6], in assay [7] and in assay [8] was inactive.

As for `COc1ccc(-c2cnc3[nH]cc(-c4ccc(C(=O)O)c(C)c4)c3c2)cn1`, the growth inhibition in assay [1] and in assay [4] was 99% (active) throughout. For the same compound, the inhibition in assay [2] is 23%; in assay [3], -5%. Moreover, the result in assay [5], in assay [6], in assay [7] and in assay [8] was inactive.

In the case of `CCCc1ccc(S(=O)(=O)NC2CCN(c3ccnc(Nc4ccc(OC)cc4)n3)C2)cc1` (stereo not given), the growth inhibition in assay [1] was 45%; in assay [4], 89% (active). Besides, the values for the inhibition in assay [2] and in assay [3] were 42% and 0%, respectively. Further, the result in assay [5], in assay [6], in assay [7] and in assay [8] was inactive.

On to `Fc1ccc(-c2cc3ncnc(N4CCN(CCN5CCCC5)CC4)c3s2)cc1`, for which the growth inhibition was 40% in assay [1] and 98% (active) in assay [4]. The inhibition in assay [2] is 25%; in assay [3] it was -1%. Moreover, the result in assay [5], in assay [6], in assay [7] and in assay [8] was inactive.

For the compound `O=C(Nc1ccc(O)c(-c2nc3ccccc3[nH]2)c1)c1ccc([N+](=O)[O-])cc1`, the growth inhibition in assay [1] was 45%; in assay [4], 97% (active). Besides, the inhibition in assay [2] was -2%; in assay [3] it was -6%. The result in assay [5], in assay [6], in assay [7] and in assay [8] was inactive.

For `CN1CCN(Cc2c(O)ccc3c(=O)c(Oc4ccc(C(C)(C)C)cc4)c(C(F)(F)F)oc23)CC1`, the figures for the growth inhibition in assay [1] and in assay [4] were 88% (active) and 99% (active), respectively. The inhibition is -13% in assay [2] and 4% in assay [3]. Moreover, the outcome in assay [5], in assay [6], in assay [7] and in assay [8] was inactive.

For the compound `CC(=O)Nc1ccc(CNCCc2ccc(NC(=O)c3cc(Cl)cc(Cl)c3)cc2)cc1`, the growth inhibition was 31% in assay [1] and 102% (active) in assay [4]. Moreover, the inhibition is 10% in assay [2] and -1% in assay [3]. Also, the outcome in assay [5], in assay [6], in assay [7] and in assay [8] was inactive.

As for `CCn1c(-c2nonc2N)nc2cnc(Oc3cccc(NC(=O)c4ccc(OCCCN5CCCCC5)cc4)c3)cc21`, the growth inhibition was 12% in assay [1] and 90% (active) in assay [4]. Moreover, the inhibition was 38% in assay [2] and -4% in assay [3]. Moreover, the outcome in assay [5], in assay [6], in assay [7] and in assay [8] was inactive.

As to `COc1cc2nc(-c3ccccc3)nc(N3CCN(CC(=O)N4CCCC4)CC3)c2cc1OC`, the growth inhibition in assay [1] was 70% (active); in assay [4] it was 84% (active). The inhibition in assay [2] is 7%; in assay [3], -1%. The outcome in assay [5], in assay [6], in assay [7] and in assay [8] was inactive.

Take `CC(=O)Nc1ccc(S(=O)(=O)N(Cc2cccc(Oc3ccccc3)c2)C2CCN(C/C=C(\C)CCC=C(C)C)CC2)cc1`: the growth inhibition in assay [1] is 99% (active); in assay [4], 100% (active). For the same compound, the inhibition was 22% in assay [2] and 0% in assay [3]. The result in assay [5], in assay [6], in assay [7] and in assay [8] was inactive.

With `CC(C)C(=O)NC(c1ccc(Cl)cc1)c1ccc2cccnc2c1O` (stereo not given), the growth inhibition in assay [1] was 70% (active); in assay [4] it was 91% (active). Further, the inhibition in assay [2] was 53% (active); in assay [3], 3%. Besides, the outcome in assay [5], in assay [6], in assay [7] and in assay [8] was inactive.

Regarding `CN(C(=O)Cc1ccc(Cl)cc1)C1CCN(CCCCCNC(=O)/C=C/c2ccc(Cl)c(Cl)c2)CC1`, the growth inhibition in assay [1] was 16%; in assay [4], 83% (active). The inhibition in assay [2] was 69% (active); in assay [3], -6%. Also, the outcome in assay [5], in assay [6], in assay [7] and in assay [8] was inactive.

As for `COc1ccc(Nc2ncc3c(-c4cccc(NC(=O)Cc5cccc(F)c5)c4)c[nH]c3n2)cc1OC`, the growth inhibition in assay [1] was 68% (active); in assay [4], 101% (active). Moreover, the inhibition is 24% in assay [2] and 2% in assay [3]. In addition, the result in assay [5], in assay [6], in assay [7] and in assay [8] was inactive.

These data come from PubChem BioAssay.
